Measurements taken from PubChem BioAssay AID1159580 (chemical genetic matrix, 2015).
Hit rate of the full screen: of about 5,500 compounds, about 2,000 (36%) were called active. Not shown: some 18% with an inconclusive outcome. Rule as the data show it: active = normalized growth mostly below about 0.91 (no sharp cut-off); inconclusive = no clear call, values can overlap the other calls; inactive = mostly above about 0.92. The list shows a part of the results.

Assay: chemical genetic growth profiling, strain panel (AID 1159580);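 also: tested at 20 µM; growth read once vehicle control cultures reached saturation at 30 °C; 1 = growth at the plate median or of vehicle wells; lower values mean less growth of the strain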
Settings: S. cerevisiae deletion strains, growth OD
[1] = locus YDL101C, strain DUN1, active compounds read low
[2] = locus YJL095W, strain BCK1, active compounds read low
[3] = locus YOR061W, strain CKA2, active compounds read low

Measured: normalized growth

CC(C)c1ccc(-c2cc(=O)c3ccccc3o2)cc1
inactive: locus YAR019C, strain CDC15, active compounds read low 0.937 | locus YBL105C, strain PKC1, active compounds read low 0.935 | locus YBR135W, strain CKS1, active compounds read low 0.932 | locus YBR136W, strain MEC1, active compounds read low 0.941 | locus YBR160W, strain CDC28, active compounds read low 0.941 | locus YDL017W, strain CDC7, active compounds read low 0.932 | locus YDL028C, strain MPS1, active compounds read low 0.933 | [1] 0.945 | locus YDL108W, strain KIN28, active compounds read low 0.934 | locus YDL132W, strain cdc53, active compounds read low 0.948 | locus YDL214C, strain PRR2, active compounds read low 0.814 | locus YDR052C, strain DBF4, active compounds read low 0.944 | locus YDR054C, strain cdc34, active compounds read low 0.917 | locus YDR226W, strain ADK1, active compounds read low 0.931 | locus YDR477W, strain SNF1, active compounds read low 0.791 | locus YER123W, strain YCK3, active compounds read low 0.721 | locus YER133W, strain GLC7, active compounds read low 0.762 | locus YFL009W, strain cdc4, active compounds read low 0.921 | locus YFL029C, strain CAK1, active compounds read low 0.932 | locus YFR003C, strain YPI1, active compounds read low 0.928 | locus YFR019W, strain FAB1, active compounds read low 0.864 | locus YFR028C, strain CDC14, active compounds read low 0.915 | locus YGR040W, strain KSS1, active compounds read low 0.728 | locus YGR052W, strain FMP48, active compounds read low 0.759 | locus YGR092W, strain DBF2, active compounds read low 0.569 | locus YHR079C, strain IRE1, active compounds read low 0.849 | locus YHR082C, strain KSP1, active compounds read low 0.875 | locus YHR205W, strain SCH9, active compounds read low 0.82 | locus YIL147C, strain SLN1, active compounds read low 0.932 | [2] 0.82 | locus YJL128C, strain PBS2, active compounds read low 0.86 | locus YJL157C, strain FAR1, active compounds read low 0.832 | locus YJR016C, strain ILV3, active compounds read low 0.922 | locus YJR066W, strain TOR1 (second series), active compounds read low 0.633 | locus YJR066W, strain TOR1, active compounds read low 0.863 | locus YKL067W, strain YNK1, active compounds read low 0.812 | locus YKL101W, strain HSL1, active compounds read low 0.725 | locus YKL193C, strain SDS22, active compounds read low 0.928 | locus YKL203C, strain TOR2, active compounds read low 0.836 | locus YLR133W, strain CKI1, active compounds read low 0.855 | locus YLR403W, strain SFP1, active compounds read low 0.858 | locus YML070W, strain DAK1, active compounds read low 0.698 | locus YMR001C, strain CDC5, active compounds read low 0.921 | locus YMR205C, strain PFK2 (second series), active compounds read low 0.846 | locus YMR277W, strain FCP1, active compounds read low 0.917 | locus YNL006W, strain LST8, active compounds read low 0.932 | locus YNL020C, strain ARK1, active compounds read low 0.833 | locus YNL161W, strain CBK1, active compounds read low 0.934 | locus YNL183C, strain NPR1, active compounds read low 0.861 | locus YNL207W, strain RIO2, active compounds read low 0.924 | locus YNL222W, strain SSU72, active compounds read low 0.934 | locus YNL307C, strain MCK1 (second series), active compounds read low 0.809 | locus YOL078W, strain AVO1, active compounds read low 0.928 | locus YOL136C, strain PFK27, active compounds read low 0.792 | [3] 0.822 | locus YOR119C, strain RIO1, active compounds read low 0.778 | locus YOR231W, strain MKK1, active compounds read low 0.799 | locus YOR329C, strain SCD5, active compounds read low 0.939 | locus YPL031C, strain PHO85, active compounds read low 0.781 | locus YPL153C, strain RAD53, active compounds read low 0.716 | locus YPL204W, strain HRR25, active compounds read low 0.724 | locus YPL209C, strain IPL1, active compounds read low 0.937 | locus YPR025C, strain CCL1, active compounds read low 0.937 | locus YPR106W, strain ISR1, active compounds read low 0.926 | locus YPR111W, strain DBF20, active compounds read low 0.918 | strain NNK1, active compounds read low 0.921 | strain TSCII, active compounds read low 0.929
active: locus YHR030C, strain SLT2, active compounds read low 0.631 | locus YKL048C, strain ELM1, active compounds read low 0.797 | locus YLR113W, strain HOG1, active compounds read low 0.596 | locus YPL256C, strain CLN2, active compounds read low 0.714

COc1ccc(-c2cc(=O)c3c(OC)cccc3o2)cc1
inactive: locus YBR021W, strain FUR4, active compounds read low 0.978 | locus YBR229C, strain ROT2, active compounds read low 1.04 | locus YCL029C, strain bik1, active compounds read low 1.05 | locus YDL035C, strain GPR1, active compounds read low 1.03 | locus YDL074C, strain BRE1, active compounds read low 1.09 | [1] 1.03 | locus YDL185W, strain tfp1, active compounds read low 1.02 | locus YDL192W, strain arf1, active compounds read low 1.06 | locus YDR101C, strain arx1, active compounds read low 1.01 | locus YDR162C, strain NBP2, active compounds read low 1.05 | locus YDR318W, strain mcm21, active compounds read low 1.03 | locus YDR388W, active compounds read low 1.04 | locus YDR502C, strain sam2, active compounds read low 1.01 | locus YER110C, active compounds read low 1.02 | locus YER155C, strain BEM2, active compounds read low 1.03 | locus YER167W, strain BCK2, active compounds read low 1.04 | locus YGL078C, strain dbp3, active compounds read low 0.944 | locus YGL086W, strain mad1, active compounds read low 1.01 | locus YGL248W, strain PDE1, active compounds read low 1.05 | locus YGR135W, strain pre9, active compounds read low 1 | locus YGR252W, strain gcn5, active compounds read low 0.89 | locus YHR079C, strain IRE1 (second series), active compounds read low 1.02 | locus YHR094C, strain hxt1, active compounds read low 1.01 | locus YHR129C, strain ARP1, active compounds read low 1.06 | locus YHR200W, strain rpn10, active compounds read low 1.04 | locus YIL066C, strain RNR3, active compounds read low 1.06 | locus YIL073C, strain SPO22, active compounds read low 1.11 | locus YIL125W, strain kgd1, active compounds read low 1.04 | locus YIR030C, strain dcg1, active compounds read low 1.05 | [2] 1.1 | locus YJL134W, strain LCB3, active compounds read low 1.04 | locus YJL168C, strain set2, active compounds read low 1.03 | locus YJL187C, strain SWE1 (second series), active compounds read low 1.03 | locus YJR043C, strain POL32, active compounds read low 1.04 | locus YJR075W, strain HOC1, active compounds read low 1.06 | locus YKL009W, strain mrt4, active compounds read low 0.911 | locus YKL068W, active compounds read low 1.02 | locus YKL085W, strain MDH1 (second series), active compounds read low 1.04 | locus YKL085W, strain MDH1, active compounds read low 1.04 | locus YKR001C, strain vps1, active compounds read low 1.09 | locus YLR039C, strain RIC1, active compounds read low 1.28 | locus YLR058C, strain SHM2, active compounds read low 1.03 | locus YLR102C, strain apc9, active compounds read low 1.02 | locus YLR262C, strain YPT6, active compounds read low 1.21 | locus YLR268W, strain sec22, active compounds read low 1.02 | locus YLR371W, strain rom2, active compounds read low 1.06 | locus YLR418C, strain cdc73, active compounds read low 1.12 | locus YML016C, strain PPZ1, active compounds read low 1.05 | locus YML032C, strain rad52, active compounds read low 0.998 | locus YML124C, strain tub3, active compounds read low 1.03 | locus YMR078C, strain ctf18, active compounds read low 1.03 | locus YMR223W, strain ubp8, active compounds read low 1.01 | locus YMR307W, strain GAS1, active compounds read low 1.22 | locus YNL067W, strain RPL9B, active compounds read low 1.04 | locus YNL153C, strain GIM3, active compounds read low 1.02 | locus YNL233W, strain BNI4, active compounds read low 1.08 | locus YNL250W, strain rad50, active compounds read low 1.05 | locus YNL271C, strain bni1, active compounds read low 1.04 | locus YNL298W, strain CLA4, active compounds read low 0.98 | locus YNL307C, strain MCK1, active compounds read low 1.03 | locus YNL322C, strain KRE1, active compounds read low 1.04 | locus YNR052C, strain pop2, active compounds read low 1.01 | locus YOL006C, strain TOP1, active compounds read low 1.25 | locus YOL012C, strain htz1 1.26 | locus YOL147C, strain pex11, active compounds read low 1.03 | [3] 1.05 | locus YOR069W, strain VPS5, active compounds read low 1.04 | locus YOR136W, strain idh2, active compounds read low 1.03 | locus YOR144C, strain elg1, active compounds read low 1.01 | locus YOR184W, strain ser1, active compounds read low 1.01 | locus YOR316C, strain cot1, active compounds read low 1.02 | locus YPR119W, strain clb2, active compounds read low 1.05 | locus YPR141C, strain kar3, active compounds read low 1.05 | locus YPR163C, strain tif3, active compounds read low 1.02 | locus YPR167C, strain met16, active compounds read low 1.02 | strain wtn01, active compounds read low 1.01
